Assay results as given in PubChem BioAssay AID488789 (Broad Institute, 2010).
Potency and affinity values are given separately. Inconclusive results are not listed. Active and inactive are the calls of the source.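 How the source made its calls: active means samples whose fitted half-maximal inhibition concentration is no more than ten times the top valid dose tested; inconclusive means flat response between -70 and -30, or invalid curve fit; inactive means flat within 30 of zero, potency above limit, or signal rising.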

Target: Trypsin (Sus scrofa) (UniProt P00761)
Sequence (P00761 whole entry, looked up): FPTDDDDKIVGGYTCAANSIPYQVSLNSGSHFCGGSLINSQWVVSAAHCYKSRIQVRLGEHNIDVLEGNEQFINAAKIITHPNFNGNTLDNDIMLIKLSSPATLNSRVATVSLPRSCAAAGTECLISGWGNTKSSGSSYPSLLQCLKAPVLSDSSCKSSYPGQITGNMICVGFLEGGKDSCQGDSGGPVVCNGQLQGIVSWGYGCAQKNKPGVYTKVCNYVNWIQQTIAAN
Experiment: trypsin protease activity blockade – biochemical, quenched peptide fluorescence, cherry-pick, selectivity assay for Rce1 protease inhibitor project, dose response (AID 488789);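 further: more negative means stronger trypsin inhibition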
Settings: porcine trypsin, quenched peptide cleavage fluorescence; series mostly up to 10 µM

outcome, inactive:
O=C(O)CCC(=O)c1ccc(-c2ccccc2)cc1
O=C(N/N=C/c1cn(Cc2ccccc2)c2ccccc12)c1cc(O)cc(O)c1
COc1ccc(-c2oc3ncn(Cc4ccco4)c(=N)c3c2-c2ccc(OC)cc2)cc1
CCN(Cc1ccccc1)c1ccc(/C=N/N=C(N)N)cc1
CN(C)C(=O)COc1ccc2ccc(=O)oc2c1
CN1CCN(C(=S)NC(=O)c2ccccc2Cl)CC1
Cc1cccc(OCCN2C(=O)C(=O)c3cc(C)ccc32)c1
CCOc1ccc(-c2nc(CCl)cs2)cc1OC
Cc1ccc(-c2csc(N3CCN(c4cc5c(cc4Cl)nc(-c4ccncc4)n5CCOCCO)CC3)n2)cc1
O=C(COc1ncnc2cc([N+](=O)[O-])ccc12)NC(=O)NC1CCCCC1
Cc1nn(CCC(=O)O)c2nc(-c3cccnc3)cc(C(F)(F)F)c12
CCN(Cc1ccccc1)S(=O)(=O)c1ccc(C(=O)N(CCCN(C)C)c2nc3c(C)c(C)ccc3s2)cc1
COc1ccc(OC)c(NC(=O)c2cc3oc4ccccc4c3cc2O)c1
Cc1c(Cl)c([N+](=O)[O-])nn1CC(=O)N1CCCc2ccccc21
COc1ccc(Br)cc1C(=O)Nc1cc(C)cc(C)c1
O=C1CN(S(=O)(=O)c2ccc([N+](=O)[O-])cc2)CC(=O)N1
Cn1c(CCNS(=O)(=O)c2ccccc2)nnc1SCc1cccnc1
CCOc1cccc(-c2c(C(=O)N/N=C/c3cccs3)nnn2-c2nonc2N)c1
COc1ccccc1NC(=O)CN(c1ccc(C23CC4CC(CC(C4)C2)C3)cc1)S(C)(=O)=O
COCc1c(C(=O)N/N=C/C2CC=CCC2)nnn1-c1nonc1N (stereo not drawn)
CCOc1cccc(-c2c(C(=O)N/N=C/c3c(F)cccc3Cl)nnn2-c2nonc2N)c1
COC(=O)C(Cc1ccccc1)OS(N)(=O)=O (stereo not drawn)
CCOc1ccc(N(CC(=O)NC2CC3CCC2C3)S(=O)(=O)c2ccccc2)cc1 (stereo not drawn)
COCCNc1nc(N)c([N+](=O)[O-])c(N2CCCCCC2)n1
Nc1nc2c(ncn2COC(CO)CO)c(=O)[nH]1
O=C(C[n+]1cc2ccccc2c2ccccc21)c1ccccc1
COc1cccc(CNc2nc3nc(C)cc(C)n3n2)c1
CC(C)c1ccc(NC(=O)COc2nncc3ccccc23)cc1
CN(C)CCN(C(=O)c1ccc2ccccc2c1)c1nc2ccc(F)cc2s1
NCCCn1c(C(=O)c2cc(Cl)c(N)c(Cl)c2)c2ccc(C(F)(F)F)cc2[n+]1[O-]
COCCN1C(=O)/C(=C/c2ccc(Oc3ccc([N+](=O)[O-])cn3)c(OC)c2)SC1=Nc1ccccc1
CCN(CC)CCN(C(=O)c1ccc2ccccc2c1)c1nc2ccc(F)cc2s1
CC(C)NCC(O)COCCOc1ccc(Br)cc1 (stereo not drawn)
O=C(COC(=O)c1ccccc1Cc1ccccc1)NC1CCS(=O)(=O)C1 (stereo not drawn)
CC(Cc1cccs1)NC(=O)Nc1ccc([N+](=O)[O-])cc1 (stereo not drawn)
O=[N+]([O-])c1cc(S(=O)(=O)N2CCCC2)ccc1NN=C1CCCCC1
O=C(C1CCC(=O)N(C2CC2)C1)N1CCN(c2ccccc2Cl)CC1 (stereo not drawn)
Cc1ccccc1NS(=O)(=O)c1ccc(C(=O)NCC(c2ccccc2)N(C)C)cc1 (stereo not drawn)
